The values that follow come from PubChem BioAssay AID2685 (National Center for Advancing Translational Sciences (NCATS), 2010).

The structures appear in SMILES notation. In all, about 320,000 compounds went through this assay and about 2,100 (0.66%) were called active. About 53% were inconclusive and are not listed. Calls come from the whole dose curve; as a rule, active = well fitted inhibition curve with a large enough effect in the signal ratio, with a control signal flat (not every such curve was filed as active); inconclusive = small, poorly fitted or top-dose-only effect, or effect the other way, or a change in a side signal; inactive = flat fitted curve, though single readings scatter; the % refers to the signal ratio. Only a selection was taken, and actives are over-represented in it overall.
Potency is the fitted concentration of half-maximal effect.

The nature of this assay: qHTS Assay for Lipid Storage Modulators in Drosophila S3 Cells.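 For cell number change: cells counted by Cell Tracker Red CMTPX staining in the red channel.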 For lipid storage change, negative = inhibition: % is set by controls: 0 for no effect and ±100 for the full control effect. Particulars: BODIPY lipid droplet fluorescence, 18-24 h, cells fed with added oleic acid; cell number change: measured here: cell count max response; series mostly up to 46.1 µM; lipid storage change, negative = inhibition: at the top concentration. The method in brief: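 Drosophila S3 cells loaded with oleic acid (400 uM, as added) and compounds at several concentrations; lipid droplets imaged by 488-nm laser-scanning cytometry, 500–530 nm intensity and object ratio to cell channel. Percent activity normalized to 20 uM Triacsin C.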
(In general: Quantitative high-throughput screening tests each substance at several concentrations.)
As to `COc1cccc(NS(=O)(=O)c2ccc3c(c2)N(C(C)=O)CCS3)c1`, the molecule was classed as inactive.
For `CCCOc1ccc(C2NC(=O)CCC2[N+](=O)[O-])cc1` (centres undefined), the result was inactive and the cell number change was -7.92%.
`O=C(CC(=O)N/N=C/c1ccccc1)NCc1ccccc1`: the “lipid storage change, negative = inhibition” value was 10.4% (inactive) and the cell number change is 2.89%.
On to `CCC(=O)Nc1nnc(SCCOC)s1`, for which the molecule was classed as inactive.
Regarding `CCCc1nc(NCCO)c(C#N)c2c1CCCC2`, the call was inactive and the cell number change is 7.48%.
Regarding `COc1ccc(-n2nc(C(=O)NCC(=O)N3CCN(Cc4ccccc4)CC3)c3ccccc3c2=O)cc1`, the Potency was 0.651 µM (active) and the cell number change stood at 5.41%.
As to `COc1ccc(S(=O)(=O)N2CCCCCC2)cc1C(=O)Nc1ccc(C)cn1`, the molecule was called inactive.
For `CCCc1cc(C(=O)Nc2cccc([N+](=O)[O-])c2)cs1`, the Potency was 20 µM (active) and the cell number change is 24.5%.
For the molecule `COc1cccc(NC(=O)CCc2nnc3ccc(N4CCN(c5cccc(OC)c5)CC4)nn23)c1`, the Potency was 9.2 µM (active) and the cell number change was -24.5%.
Take `COc1ccc(NC(C)=O)cc1S(=O)(=O)NC(Cc1ccccc1)C(=O)O` (centres undefined): the outcome was inactive and the cell number change is -4.53%.
For the molecule `COC(=O)c1ccc(NC(=O)c2ccc(NS(=O)(=O)c3cccc4cccnc34)cc2)cc1`, the “lipid storage change, negative = inhibition” value was 4.09% (inactive) and the cell number change is -0.185%.
The corresponding values for `O=C(NCCN1C(=O)S/C(=C\c2ccc(Cl)c([N+](=O)[O-])c2)C1=O)C1=COCCO1` are -27.2% (inactive) and 12.4%.
As for `NC(=O)CN1CCN(C2CC(=O)N(CCc3ccccc3)C2=O)CC1` (centres undefined), the call was inactive and the cell number change is 2.77%.
As for `O=C(Nc1cccc(C(=O)O)c1)/C(=C\c1ccco1)NC(=O)c1ccccc1`, the “lipid storage change, negative = inhibition” value is -5.58% (inactive) and the cell number change was 13%.
On to `CCc1noc(C)c1C(=O)Nc1ccc(F)c(F)c1F`, for which the molecule was classed as inactive and the cell number change stood at -3.41%.
Regarding `O=[N+]([O-])c1cc(N=Nc2ccc3ccccc3c2)ccc1O`, the “lipid storage change, negative = inhibition” value was 23.5% (inactive) and the cell number change worked out at -8.5%.
For the molecule `O=C(CC(NC(=O)c1ccccc1Cl)c1ccccc1)NCCc1ccc(Cl)cc1` (centres undefined), the molecule was called inactive and the cell number change is 10.1%.
In the case of `CCC(=O)Nc1ccc(-c2nnc(SCC(=O)Nc3nccs3)n2C)cc1`, the “lipid storage change, negative = inhibition” value is 8.69% (inactive) and the cell number change turned out to be 0.852%.
Turning to `Cc1cccc(C(=O)NC2CCCCCCC2)c1`, the “lipid storage change, negative = inhibition” value is 6.47% (inactive) and the cell number change is 5.98%.
For `O=C(CNc1ccc2ccccc2c1)N/N=C/c1ccc([N+](=O)[O-])o1`, the “lipid storage change, negative = inhibition” value is 26.8% (inactive).
For `CCCCCCSc1ccc(-c2nc3ccc(C)cn3c2NC2CCCCC2)cc1`, the Potency is 11.6 µM (active).
Turning to `N=c1c(C(=O)NCc2ccco2)cc2c(=O)n3ccccc3nc2n1Cc1ccccc1`, the call was inactive and the cell number change worked out at -4.14%.
Turning to `Cc1cc(C)c(Cn2c3ccccc3c3cnn(CC(=O)NCc4ccccn4)c(=O)c32)c(C)c1`, the Potency is 14.6 µM (active) and the cell number change was 17.6%.
Take `Cc1ccc(C)c(NC(=O)COc2coc(CN3CCc4ccccc4C3)cc2=O)c1`: the Potency is 6.51 µM (active) and the cell number change came out at -25.7%.
As to `Cc1cc(NC(=O)COC(=O)CSc2nc3cc(Cl)ccc3n2Cc2ccccc2)no1`, the “lipid storage change, negative = inhibition” value was 10.6% (inactive) and the cell number change is -15.1%.
The corresponding values for `CCc1ccc(-c2cc(C)no2)cc1S(=O)(=O)N1CCN(c2ccccc2OC)CC1` are -26.9% (inactive) and 23.3%.
`Cc1ccc(S(=O)(=O)N(CC(=O)NC2CC2)c2ccc(C)c(Cl)c2)cc1`: the “lipid storage change, negative = inhibition” value was -26.3% (inactive).
Regarding `O=C(C1=C(O)C(=O)N(CCN2CCOCC2)C1c1ccc(F)cc1)c1cccs1` (centres undefined), the Potency was 18.4 µM (active) and the cell number change is -5.07%.
For `O=C1c2ccccc2C(=O)C1c1ccc(Cl)cc1`, the “lipid storage change, negative = inhibition” value was -1.63% (inactive) and the cell number change is -2.4%.
For `O=C(NNC(=O)c1csc(-c2cccnc2)n1)c1ccccc1`, in that order: -0.436% (inactive) and 5.13%.
Turning to `COc1ccccc1NS(=O)(=O)c1ccc(C(=O)NCC(c2ccccc2OC)N(C)C)cc1` (centres undefined), the “lipid storage change, negative = inhibition” value was -24.9% (inactive) and the cell number change is 13%.
For `COc1ccc(OC)c(/C=C/C(=O)NCCc2nc3ccccc3[nH]2)c1`, in that order: -16.4% (inactive) and -6.41%.
As for `Cc1ccc(Cc2cnc(NC(=O)/C(C#N)=C/c3ccc(-c4ccccc4[N+](=O)[O-])o3)s2)cc1`, the “lipid storage change, negative = inhibition” value was 11.5% (inactive) and the cell number change is -16%.
For `COC(=O)CCN(c1ccccc1)S(=O)(=O)c1cc(-c2cc(C)no2)ccc1OC`, the call was inactive.
Regarding `COc1ccc2nc(NC(=O)CCNC(=O)c3ccco3)sc2c1`, the Potency is 8.2 µM (active) and the cell number change was 15.7%.
For the molecule `COC(=O)C1CCN(C(=O)c2ccc(Cl)c(S(=O)(=O)NCc3cccnc3)c2)CC1`, the result was inactive and the cell number change worked out at 20.6%.
In the case of `C=CCN(C(=O)c1csnn1)C(C(=O)NC1CCCCC1)c1ccccc1F` (centres undefined), the Potency was 13 µM (active) and the cell number change is 2.14%.
As for `S=C(c1cn(Cc2ccccc2)c2ccccc12)N1CCOCC1`, the “lipid storage change, negative = inhibition” value is 5.71% (inactive) and the cell number change stood at 4.05%.
`COc1cc(NC(=O)N[C@H](C(=O)O)C(C)C)cc(OC)c1`: the Potency is 5.8 µM (active) and the cell number change is -13.1%.
For `CCCn1c(N)c(C(=O)CN(C)CC(=O)Nc2cc(C)ccc2C)c(=O)[nH]c1=O`, the “lipid storage change, negative = inhibition” value was 26.4% (inactive) and the cell number change was 15.5%.
`CC(C)Cc1nnc(NC(=O)C2=COCCO2)s1`: the “lipid storage change, negative = inhibition” value was 3.82% (inactive) and the cell number change amounted to -9.23%.
The corresponding values for `O=C(O)c1cc(N=Nc2c(O)ccc3ccccc23)cc(C(=O)O)c1` are -24.9% (inactive) and 0.308%.
For `Nc1c(-c2ccc(Cl)cc2)cnn1-c1cccc(C(F)(F)F)c1`, in that order: 3.21% (inactive) and 10.7%.
For `COc1ccc(S(=O)(=O)N2CCCCC2)cc1NC(=O)CSc1nccn1C`, in that order: -17.8% (inactive) and -6.22%.
`O=[N+]([O-])c1cccc(-c2nc(-c3ccccc3)c(-c3cccs3)[nH]2)c1`: the “lipid storage change, negative = inhibition” value is -10.9% (inactive) and the cell number change turned out to be -14.7%.
For `COc1ccc(OC)c(NC=C2C(=O)OC3(CCCCC3)OC2=O)c1`, in that order: -31.6% (inactive) and -8.05%.
As to `CNC(=O)c1[nH]nc2c1CCc1ccccc1-2`, the “lipid storage change, negative = inhibition” value is -1.15% (inactive) and the cell number change was 13.3%.
For `COc1ccc2oc(=N)c(C(=O)NCc3ccccc3)cc2c1`, in that order: -29.1% (inactive) and 8.47%.
